# Hits are enriched below; roughly 2.8% of the tested compounds scored in any of these assays.
# SENP8 block-1 = blocks the human protease SENP8; purified SENP8, Z-RLRGG-aminoluciferin cleavage, luminescence; Q96LD8; AID 2540; 1.2% of 330,000 active; inhibition, % at 10 µM; in the data active = inhibition above about 50%
# Platelet DG rel = modulates dense granule release in human platelets; human platelet-rich plasma, SFLLRN dense granule ATP release, luminescence; inhibition, %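 (compounds screened at 7.5 µM in platelet-rich plasma)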; 0.22% of 300,000 active; AID 1663;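 active = mean replicate score, as percent of positive control, at or above 50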
# SENP6 block = inhibitors of human SENP6 protease. Recombinant SENP6 catalytic domain, aminoluciferin luminescence. inhibition, % at 10 µM. 1.8% of 330,000 active;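 active = inhibition above about 50% at the single tested dose, limit read from the data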
# SENP8 block-2 = SENP8 (human) protease inhibition. 0.64% of 360,000 active. recombinant SENP8, Nedd8 substrate fluorescence. Q96LD8. inhibition, % at 20 µM. AID 602440; in the data active = inhibition mostly above about 40%, no sharp cut-off; inactive = mostly below about 27%
# HSP90 inh = blocks HSP90-mediated luciferase refolding in reticulocyte lysate. inhibition, % at 5.6 µM. 0.91% of 290,000 active. Rabbit reticulocyte lysate, luciferase refolding luminescence, 3 h;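 active = inhibition above the screen-wide mean plus 3 SD, computed separately per campaign, cut at about 16% in these data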;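 note: inhibitors lower the luminescence because luciferase stays unfolded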
# SENP7 block = blocks the human protease SENP7; AID 434973; Q9BQF6; 1.5% of 330,000 active; inhibition, % at 5 µM; recombinant SENP7, Z-RLRGG-aminoluciferin luminescence, 40 min;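 active = inhibition above about 50% at the single test dose, limit read from the data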
# Target sequence (Q9BQF6 706-1050 limits assumed): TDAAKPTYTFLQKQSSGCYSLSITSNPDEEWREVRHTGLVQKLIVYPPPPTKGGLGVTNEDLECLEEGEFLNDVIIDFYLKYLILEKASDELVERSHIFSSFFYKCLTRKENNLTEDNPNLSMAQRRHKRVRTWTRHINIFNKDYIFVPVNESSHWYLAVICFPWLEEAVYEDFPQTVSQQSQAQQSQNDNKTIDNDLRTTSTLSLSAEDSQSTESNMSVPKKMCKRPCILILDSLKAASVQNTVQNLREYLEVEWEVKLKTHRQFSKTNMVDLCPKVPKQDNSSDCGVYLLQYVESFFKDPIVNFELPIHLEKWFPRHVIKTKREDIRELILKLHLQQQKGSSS
# SENP8 confirm = human SENP8 inhibition, confirmed; shares compounds with SENP7 block; inhibition, % at 12.5 µM; Recombinant SENP8, Z-RLRGG-aminoluciferin luminescence, 60 min; 40% of 6,200 active;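 active = mean inhibition across replicates above about 50%, limit read from the data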
# SENP6 confirm = confirmation of human SENP6 protease inhibitors | shares compounds with SENP7 block | AID 488915 | recombinant SENP6, Z-RLRGG-aminoluciferin luminescence | inhibition, % at 12.5 µM | 58% of 6,200 active
# SENP7 confirm = human SENP7 inhibition, confirmed; shares compounds with SENP7 block; recombinant SENP7, Z-RLRGG-aminoluciferin luminescence, 40 min; inhibition, % at 12.5 µM; 69% of 6,200 active
# Casp3 SENP sel = inhibits human caspase-3 in SENP selectivity test | shares compounds with SENP7 block | purified caspase-3, Z-DEVD-aminoluciferin luminescence, 60 min | inhibition, % at 12.5 µM | 60% of 6,200 active | AID 488918;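 active = mean inhibition above about 50%, limit read from the data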
# Target sequence (P42574 28-227 limits assumed): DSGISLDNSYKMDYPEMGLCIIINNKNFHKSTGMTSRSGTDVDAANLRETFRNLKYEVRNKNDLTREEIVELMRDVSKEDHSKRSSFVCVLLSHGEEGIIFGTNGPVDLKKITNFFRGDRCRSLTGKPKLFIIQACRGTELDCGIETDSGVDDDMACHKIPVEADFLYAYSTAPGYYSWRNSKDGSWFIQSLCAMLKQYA
# Luc interf = counter-screen for SENP inhibitors: luminescence interference | shares compounds with SENP7 block | Pre-incubated SENP8/Z-RLRGG-aminoluciferin, luciferase luminescence interference | inhibition, % at 12.5 µM | 39% of 6,200 active;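 active = mean inhibition above about 50% when retested at one dose, limit read from the data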
# A number is an active result; i = inactive; ? = inconclusive; nt = no result shown; ! = not confirmed by another sample.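 Rule for the calls, unless noted: active = mean inhibition above about 50% in the one-dose retest (limit read from the data); inactive = the rest.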
SMILES,SENP8 block-1,Platelet DG rel,SENP6 block,SENP8 block-2,HSP90 inh,SENP7 block,SENP8 confirm,SENP6 confirm,SENP7 confirm,Casp3 SENP sel,Luc interf
CN(Cc1cccc(F)c1)C(=O)c1ccc(S(=O)(=O)N2CCOCC2)cc1,i,nt,i,i,nt,i,nt,nt,nt,nt,nt
CC(=O)c1c(CC(=O)O)[nH]n(-c2nc3ccccc3s2)c1=O,87,i,84,i,i,88,86,83,97,95,83
Cc1cccc(/C(N)=N/OC(=O)c2ccc(F)cc2)c1,96,i,98,i,i,99,98,98,102,98,89
Oc1ccc(/C=N/Nc2cccc(Cl)n2)c(O)c1,97,50,97,i,i,98,99,99,102,96,98
CNC(=O)c1ccc(OC2CSC2)cc1,i,i,i,i,i,i,nt,nt,nt,nt,nt
CC(C)c1ccc2oc3nc(N)c(C(=O)O)cc3c(=O)c2c1,96.2,i,97.0,nt,i,101.2,98.3,99.0,101.7,97.1,91.3
Cc1nc2oc3ccc(Cl)cc3c(=O)c2cc1C(=O)O,69.5,i,78.6,i,i,79.3,81.7,81.1,96.2,94.2,76.1
O=C(c1ccc(COc2ccc(Cl)cc2)cc1)N1CCCCC1,63,i,87,i,i,75,81,78,91,60,66
Cc1[nH]c(=O)[nH]c(=O)c1NC(=O)c1ccccc1[N+](=O)[O-],nt,nt,nt,i,nt,nt,nt,nt,nt,nt,nt
COc1ccc2c(c1OC)C(=O)N(c1cccc(C)c1)C2,i,i,71,i,i,59,65,64,90,84,70
C=CCNC(=S)/N=c1/ccccn1CCC,i,i,i,i,i,i,nt,nt,nt,nt,nt
O=S(=O)(Nc1cc(F)ccc1F)c1cccc2nonc12,i,i,i,i,i,i,nt,nt,nt,nt,nt
O=C(/C=C/c1cccs1)N1CCCC1,i,i,i,i,i,i,nt,nt,nt,nt,nt
COc1cc(OC)cc(C(=O)Nc2nc3ccccc3[nH]2)c1,i,i,i,i,i,i,nt,nt,nt,nt,nt
Cc1cnn(-c2cc(N/N=C/c3ccccc3F)ncn2)c1,i,i,i,i,i,i,nt,nt,nt,nt,nt
COc1ccc(-n2c3nc4ccccc4nc3c3c(=N)oc(C)nc32)cc1,63,i,90,i,i,75,i,i,i,i,i
COc1ccc(Br)c(C(=O)Nc2nc3ccccc3[nH]2)c1,i,i,i,i,i,i,nt,nt,nt,nt,nt
N#C/C(=C\c1ccc([N+](=O)[O-])o1)c1nc2ccccc2[nH]1,i,i,i,nt,i,i,nt,nt,nt,nt,nt
CC1Cc2ccccc2N1C(=O)/C=C/c1cccc(F)c1 (stereo not given),51,i,i,i,i,55,i,74,90,61,55
Oc1ccc(/C=N/NC(=S)Nc2cccnc2)cc1,i,i,i,i,i,i,nt,nt,nt,nt,nt
Cc1ccc(-c2nc(Nc3ccccc3)n[nH]2)cc1,i,nt,51,i,i,51,i,i,73,i,i
CC1CCN(c2ccc([N+](=O)[O-])cn2)CC1,i,i,i,i,i,i,nt,nt,nt,nt,nt
O=C(N/N=C/c1c[nH]c2ccccc12)c1ccc2c(c1)OCCO2,i,i,54,i,i,i,i,i,77,55,60
COc1ccc(CN=C(C)c2c(C(F)(F)F)[nH]n(-c3nc4ccccc4s3)c2=O)cc1,i,i,85,i,i,91,i,i,i,50,54
CC(=O)c1sc(Nc2cccc(C)c2)nc1C,i,i,i,i,i,i,nt,nt,nt,nt,nt
SMILES,SENP8 block-1,Platelet DG rel,SENP6 block,SENP8 block-2,HSP90 inh,SENP7 block,SENP8 confirm,SENP6 confirm,SENP7 confirm,Casp3 SENP sel,Luc interf
CC(C)(C)n1nc2c(c1NC(=O)c1cc(Cl)ccc1[N+](=O)[O-])CS(=O)(=O)C2,i,i,i,i,i,i,nt,nt,nt,nt,nt
O=C(O)c1ccc(N=NN2CCCCC2)cc1,i,i,68,i,i,i,54,i,85,57,66
O=C(CC1CCCCC1)NCCS(=O)(=O)N1CCN(c2ccccc2)CC1,i,i,i,i,nt,i,nt,nt,nt,nt,nt
COc1ccc2nc(-c3ccc(F)cc3)sc2c1,73.7,i,97.1,i,nt,97.0,95.4,96.8,101.1,94.6,77.8
CCCCNC(=O)Nc1nc2ccccc2s1,i,i,i,i,i,i,nt,nt,nt,nt,nt
CCOc1ccc(NC(=O)c2c(N)n(C)c(=O)[nH]c2=O)cc1,i,i,58.5,i,nt,i,i,i,i,i,i
CC(C)(C)c1ccc(/C=N/Nc2nncn2N)cc1,i,i,i,i,i,i,nt,nt,nt,nt,nt
COc1cc(N/N=C/c2ccccc2O)ncn1,i,i,74,i,i,71,63,63,89,75,59
O=C(c1ccccc1-c1nc(-c2ccc(Cl)cc2)no1)N1CCCC1,i,i,i,i,i,i,nt,nt,nt,nt,nt
CCOc1ccc(N/C=C/C(=O)c2ccccc2)c([N+](=O)[O-])c1,97,85,98,i,i,101,94,95,80,97,i
O=C(/C=C/c1ccc([N+](=O)[O-])cc1)c1cccs1,i,i,i,i,i,i,nt,nt,nt,nt,nt
CC(NS(C)(=O)=O)C(c1cccs1)N1CCN(C)CC1 (stereo not given),i,i,i,i,i,i,nt,nt,nt,nt,nt
Cc1nc2oc3ccccc3c(=O)c2cc1C(=O)O,i,i,i,i,i,i,nt,nt,nt,nt,nt
Cc1ccccc1-c1noc(-c2ccc(Cl)cc2)n1,i,i,i,i,i,79,i,i,i,i,i
Cc1nc2ccccc2n1/N=C/c1ccc([N+](=O)[O-])s1,i,i,73,i,i,i,i,i,i,i,i
Cc1ccc(NC(=O)CC2C(=O)NC3CCCCC3N2C(=O)c2ccc(F)cc2)cc1C (stereo not given),i,?,54,i,i,i,i,i,i,i,i
CC(c1ccccc1)N1C(=O)c2ccc(C(=O)Nc3ccccc3C(=O)O)cc2C1=O (stereo not given),68,i,70,i,i,i,76,71,85,i,77
CC(=O)Nc1cccc(NC(=O)c2cc3ccccc3o2)c1,62,i,84,i,i,84,79,78,95,88,83
COc1cccc(C(=O)Nc2nnc(-c3cccs3)s2)c1,i,i,53,i,i,53,i,i,i,i,i
CSc1ccc(-c2cccc3nncn23)cc1,nt,nt,nt,i,nt,nt,nt,nt,nt,nt,nt

# Bioassay records as filed in PubChem.
